Common to all, as to experiment: DAPPL (digital affinity profiling via proximity ligation, sequencing); 10 mM Tris-HCl pH 7.5, 50 mM NaCl, 1 mM DTT, 4% glycerol, room temperature, 30 min; GST-TFs on glutathione beads, 16-mer random dsDNA library, 0.1% formaldehyde crosslink after washing; high values mean tight binding
One assay deals with T1, FEV (Homo sapiens, UniProt Q99581 1-238).
T1 sequence: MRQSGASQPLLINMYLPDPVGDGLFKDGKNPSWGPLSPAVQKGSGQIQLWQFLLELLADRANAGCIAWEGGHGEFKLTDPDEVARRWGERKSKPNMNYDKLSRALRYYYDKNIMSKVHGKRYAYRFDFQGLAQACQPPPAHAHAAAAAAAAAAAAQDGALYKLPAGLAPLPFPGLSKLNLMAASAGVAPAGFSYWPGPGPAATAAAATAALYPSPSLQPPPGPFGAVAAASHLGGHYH
The conditions noted are these: protein: recombinant; tags: N-terminal GST; dsDNA, one strand shown. A digest of the protocol: (§1)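 Yeast served to express human transcription factors as GST fusions, which were then captured on glutathione beads and labelled with DNA barcodes. Pooled with a tag-only sample, they were incubated with 200 nmole of a 16-mer random double-stranded DNA library for 30 min at room temperature in Tris/NaCl/DTT/glycerol buffer, washed, crosslinked with 0.1% formaldehyde, ligated by proximity, amplified by PCR and sequenced. Dividing each hexamer's read frequency for a factor by its frequency for the tag-only sample gives the binding signal.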

The next assay has as its target ETV5 (Homo sapiens, UniProt P41161 1-510). To be noted: protein: recombinant; tags: N-terminal GST; dsDNA, one strand shown. A digest of the protocol:
as §1

A further assay concerns the target HSF1 (Homo sapiens, UniProt Q00613 1-529). The conditions noted are these: protein: recombinant; tags: N-terminal GST; chain copies: 3; dsDNA, one strand shown. In short, it runs like this: as §1
A further assay concerns the target T2, SPIC (Homo sapiens, UniProt Q8N5J4 1-248).
T2 sequence: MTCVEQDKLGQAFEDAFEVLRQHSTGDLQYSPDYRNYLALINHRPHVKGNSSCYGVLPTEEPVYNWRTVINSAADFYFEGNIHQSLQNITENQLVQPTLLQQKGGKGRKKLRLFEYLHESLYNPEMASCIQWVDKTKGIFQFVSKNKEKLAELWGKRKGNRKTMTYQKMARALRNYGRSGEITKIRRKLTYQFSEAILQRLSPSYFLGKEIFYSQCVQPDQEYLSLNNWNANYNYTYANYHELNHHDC
To be noted: protein: recombinant; tags: N-terminal GST; dsDNA, one strand shown. A digest of the protocol: as §1

In the next assay the target is ELF4 (Homo sapiens, UniProt Q99607 1-663). The conditions noted are these: protein: recombinant; tags: N-terminal GST; dsDNA, one strand shown. A digest of the protocol: as §1
A further assay concerns the target T3, ELK4 (Homo sapiens, UniProt P28324-2 1-405).
T3 sequence: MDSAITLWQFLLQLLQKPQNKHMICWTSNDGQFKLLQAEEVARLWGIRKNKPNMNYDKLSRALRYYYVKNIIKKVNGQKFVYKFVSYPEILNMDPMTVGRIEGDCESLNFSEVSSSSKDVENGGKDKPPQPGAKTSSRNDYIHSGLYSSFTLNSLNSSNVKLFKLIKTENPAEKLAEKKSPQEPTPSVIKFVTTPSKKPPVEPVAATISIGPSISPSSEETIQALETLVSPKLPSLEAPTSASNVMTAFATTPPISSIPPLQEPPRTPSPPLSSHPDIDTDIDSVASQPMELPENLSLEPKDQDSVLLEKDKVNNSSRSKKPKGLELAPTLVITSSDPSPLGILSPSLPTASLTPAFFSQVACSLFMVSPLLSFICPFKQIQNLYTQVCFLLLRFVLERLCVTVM
The conditions noted are these: protein: recombinant; tags: N-terminal GST; dsDNA, one strand shown. A digest of the protocol:
as §1

A further assay deals with T4, ETV2 (Homo sapiens, UniProt O00321 1-342).
T4 sequence: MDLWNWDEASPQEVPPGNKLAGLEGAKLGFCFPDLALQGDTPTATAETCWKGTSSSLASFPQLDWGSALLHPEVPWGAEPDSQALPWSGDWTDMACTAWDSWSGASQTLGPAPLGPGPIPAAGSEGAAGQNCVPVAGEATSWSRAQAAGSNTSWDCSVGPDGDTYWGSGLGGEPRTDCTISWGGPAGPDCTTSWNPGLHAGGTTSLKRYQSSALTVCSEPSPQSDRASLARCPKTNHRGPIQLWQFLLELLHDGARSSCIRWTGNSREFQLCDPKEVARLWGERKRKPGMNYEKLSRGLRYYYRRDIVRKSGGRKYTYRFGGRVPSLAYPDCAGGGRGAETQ
To be noted: protein: recombinant; tags: N-terminal GST; dsDNA, one strand shown. In short, it runs like this: as §1

Another assay addresses T5, ELF3 (Homo sapiens, UniProt P78545 1-371).
T5 sequence: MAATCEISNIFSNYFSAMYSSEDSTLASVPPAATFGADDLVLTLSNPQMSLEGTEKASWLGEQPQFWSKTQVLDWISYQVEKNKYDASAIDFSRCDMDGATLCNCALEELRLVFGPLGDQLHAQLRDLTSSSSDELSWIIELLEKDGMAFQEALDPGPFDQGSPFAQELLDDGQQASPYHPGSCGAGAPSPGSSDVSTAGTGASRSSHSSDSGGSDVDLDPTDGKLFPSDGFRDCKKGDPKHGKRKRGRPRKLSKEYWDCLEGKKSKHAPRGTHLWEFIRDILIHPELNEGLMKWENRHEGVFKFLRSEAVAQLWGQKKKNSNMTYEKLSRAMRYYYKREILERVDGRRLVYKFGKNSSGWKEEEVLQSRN
The conditions noted are these: protein: recombinant; tags: N-terminal GST; dsDNA, one strand shown. In short, it runs like this:
as §1

Another assay deals with CRX (Homo sapiens, UniProt O43186 1-299). The conditions noted are these: protein: recombinant; tags: N-terminal GST; dsDNA, one strand shown. In short, it runs like this: as §1
The target in the next assay is ETV1 (Homo sapiens, UniProt P50549 1-477). The conditions noted are these: protein: recombinant; tags: N-terminal GST; dsDNA, one strand shown. In short, it runs like this:
as §1

Chain of ETV5 (P41161 whole entry): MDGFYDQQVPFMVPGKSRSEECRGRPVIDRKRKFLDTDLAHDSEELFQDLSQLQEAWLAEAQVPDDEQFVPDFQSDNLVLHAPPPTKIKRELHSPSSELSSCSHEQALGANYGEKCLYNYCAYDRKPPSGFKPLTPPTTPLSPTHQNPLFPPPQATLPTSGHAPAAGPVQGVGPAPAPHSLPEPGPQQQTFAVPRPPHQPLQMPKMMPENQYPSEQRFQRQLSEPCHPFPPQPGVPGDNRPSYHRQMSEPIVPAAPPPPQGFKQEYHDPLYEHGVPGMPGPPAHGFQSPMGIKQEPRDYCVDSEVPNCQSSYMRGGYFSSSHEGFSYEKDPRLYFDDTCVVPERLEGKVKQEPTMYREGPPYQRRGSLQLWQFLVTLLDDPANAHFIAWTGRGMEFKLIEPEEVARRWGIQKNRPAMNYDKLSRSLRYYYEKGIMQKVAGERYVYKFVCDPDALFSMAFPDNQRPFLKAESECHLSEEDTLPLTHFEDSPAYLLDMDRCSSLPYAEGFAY
Chain of ETV1 (P50549 whole entry): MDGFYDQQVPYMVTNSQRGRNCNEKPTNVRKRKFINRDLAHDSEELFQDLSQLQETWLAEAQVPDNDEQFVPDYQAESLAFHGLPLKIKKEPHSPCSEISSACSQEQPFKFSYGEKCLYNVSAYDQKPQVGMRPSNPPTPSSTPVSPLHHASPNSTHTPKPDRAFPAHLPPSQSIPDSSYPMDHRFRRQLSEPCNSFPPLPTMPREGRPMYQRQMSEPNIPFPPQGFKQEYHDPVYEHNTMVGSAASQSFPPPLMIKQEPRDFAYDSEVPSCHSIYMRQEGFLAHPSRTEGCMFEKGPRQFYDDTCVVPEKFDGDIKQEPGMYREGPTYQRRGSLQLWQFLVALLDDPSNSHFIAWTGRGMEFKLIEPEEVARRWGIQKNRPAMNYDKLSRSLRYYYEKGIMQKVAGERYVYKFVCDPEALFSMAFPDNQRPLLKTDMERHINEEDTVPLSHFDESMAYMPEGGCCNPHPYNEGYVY
Chain of HSF1 (Q00613 whole entry): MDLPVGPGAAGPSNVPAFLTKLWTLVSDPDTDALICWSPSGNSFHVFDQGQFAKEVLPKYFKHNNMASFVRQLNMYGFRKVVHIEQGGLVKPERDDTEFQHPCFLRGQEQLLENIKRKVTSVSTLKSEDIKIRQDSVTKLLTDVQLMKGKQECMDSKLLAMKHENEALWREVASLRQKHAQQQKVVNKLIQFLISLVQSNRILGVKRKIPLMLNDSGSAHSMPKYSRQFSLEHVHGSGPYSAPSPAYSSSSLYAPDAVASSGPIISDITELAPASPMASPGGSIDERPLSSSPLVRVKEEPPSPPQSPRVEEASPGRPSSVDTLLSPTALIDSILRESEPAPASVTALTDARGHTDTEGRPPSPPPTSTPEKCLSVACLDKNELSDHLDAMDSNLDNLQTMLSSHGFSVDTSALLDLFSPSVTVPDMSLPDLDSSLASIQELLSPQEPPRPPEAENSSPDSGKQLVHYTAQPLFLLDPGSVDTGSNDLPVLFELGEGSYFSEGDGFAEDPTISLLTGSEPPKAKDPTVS
Chain of ELF4 (Q99607 whole entry): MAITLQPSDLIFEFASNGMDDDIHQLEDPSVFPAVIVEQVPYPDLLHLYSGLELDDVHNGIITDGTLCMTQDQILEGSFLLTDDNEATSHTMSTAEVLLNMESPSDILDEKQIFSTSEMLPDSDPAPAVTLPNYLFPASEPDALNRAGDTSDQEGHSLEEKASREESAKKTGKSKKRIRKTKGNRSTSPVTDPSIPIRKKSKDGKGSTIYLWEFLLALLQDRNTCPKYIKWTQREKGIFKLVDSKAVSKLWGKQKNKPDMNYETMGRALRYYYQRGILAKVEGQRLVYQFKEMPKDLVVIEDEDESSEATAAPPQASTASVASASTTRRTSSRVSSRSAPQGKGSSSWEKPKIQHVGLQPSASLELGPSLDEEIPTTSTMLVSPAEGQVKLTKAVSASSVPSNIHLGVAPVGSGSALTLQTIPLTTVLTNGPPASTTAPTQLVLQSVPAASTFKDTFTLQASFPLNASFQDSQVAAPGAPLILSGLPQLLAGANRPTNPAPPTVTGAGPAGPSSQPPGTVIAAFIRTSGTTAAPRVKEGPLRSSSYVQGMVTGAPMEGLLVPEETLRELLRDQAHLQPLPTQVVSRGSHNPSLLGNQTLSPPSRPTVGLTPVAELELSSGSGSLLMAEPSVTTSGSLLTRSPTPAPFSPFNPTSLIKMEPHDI
Chain of CRX (O43186 whole entry): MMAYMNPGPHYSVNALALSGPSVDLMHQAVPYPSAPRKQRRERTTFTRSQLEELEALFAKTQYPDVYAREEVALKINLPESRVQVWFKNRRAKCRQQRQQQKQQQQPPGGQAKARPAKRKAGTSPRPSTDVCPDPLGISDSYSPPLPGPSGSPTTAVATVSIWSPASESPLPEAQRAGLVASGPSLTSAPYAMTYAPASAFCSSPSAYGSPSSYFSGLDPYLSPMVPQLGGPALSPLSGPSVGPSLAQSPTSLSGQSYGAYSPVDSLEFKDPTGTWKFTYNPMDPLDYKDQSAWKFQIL

For TCCCCA, the binding signal with FEV was 1.33 fold enrichment (6-mer frequency, TF over GST control); in the assay with ETV5 it was 1.41 fold enrichment (6-mer frequency, TF over GST control); in the assay with HSF1, 1.3 fold enrichment (6-mer frequency, TF over GST control); with SPIC, 1.56 fold enrichment (6-mer frequency, TF over GST control); with ELF4, 1.39 fold enrichment (6-mer frequency, TF over GST control); with ELK4 it was 1.58 fold enrichment (6-mer frequency, TF over GST control). In addition, the binding signal was 1.51 fold enrichment (6-mer frequency, TF over GST control) with ETV2; 1.54 fold enrichment (6-mer frequency, TF over GST control) with ELF3; 1.43 fold enrichment (6-mer frequency, TF over GST control) in the assay with CRX; 1.49 fold enrichment (6-mer frequency, TF over GST control) with ETV1.

Turning to TTCGGC, the binding signal in the assay with FEV was 1 fold enrichment (6-mer frequency, TF over GST control); with ETV5 it was 1.02 fold enrichment (6-mer frequency, TF over GST control); with HSF1, 1.05 fold enrichment (6-mer frequency, TF over GST control); in the assay with SPIC, 1.1 fold enrichment (6-mer frequency, TF over GST control); in the assay with ELF4, 1.19 fold enrichment (6-mer frequency, TF over GST control); in the assay with ELK4, 1.07 fold enrichment (6-mer frequency, TF over GST control). Besides, the binding signal in the assay with ETV2 is 1.22 fold enrichment (6-mer frequency, TF over GST control); with ELF3, 1.07 fold enrichment (6-mer frequency, TF over GST control); in the assay with CRX it was 1.1 fold enrichment (6-mer frequency, TF over GST control); with ETV1 it was 1.14 fold enrichment (6-mer frequency, TF over GST control).

On to ATCTTT, for which the binding signal with FEV was 1.19 fold enrichment (6-mer frequency, TF over GST control); with ETV5 it was 1.16 fold enrichment (6-mer frequency, TF over GST control); with HSF1, 1.58 fold enrichment (6-mer frequency, TF over GST control); with SPIC, 1.35 fold enrichment (6-mer frequency, TF over GST control); with ELF4 it was 1.22 fold enrichment (6-mer frequency, TF over GST control); with ELK4, 1.29 fold enrichment (6-mer frequency, TF over GST control). Besides, the binding signal in the assay with ETV2 is 1.15 fold enrichment (6-mer frequency, TF over GST control); with ELF3, 1.17 fold enrichment (6-mer frequency, TF over GST control); with CRX it was 1.76 fold enrichment (6-mer frequency, TF over GST control); with ETV1, 1.24 fold enrichment (6-mer frequency, TF over GST control).

As for CCGATC, the binding signal in the assay with FEV is 1.24 fold enrichment (6-mer frequency, TF over GST control); with ETV5, 1.25 fold enrichment (6-mer frequency, TF over GST control); with HSF1, 1.23 fold enrichment (6-mer frequency, TF over GST control); with SPIC, 1.27 fold enrichment (6-mer frequency, TF over GST control); with ELF4, 1.2 fold enrichment (6-mer frequency, TF over GST control); with ELK4, 1.13 fold enrichment (6-mer frequency, TF over GST control). In addition, the binding signal in the assay with ETV2 was 1.19 fold enrichment (6-mer frequency, TF over GST control); with ELF3, 1.4 fold enrichment (6-mer frequency, TF over GST control); in the assay with CRX, 1.36 fold enrichment (6-mer frequency, TF over GST control); with ETV1, 1.12 fold enrichment (6-mer frequency, TF over GST control).

CTCTAA: the binding signal with FEV was 1.29 fold enrichment (6-mer frequency, TF over GST control); in the assay with ETV5, 1.37 fold enrichment (6-mer frequency, TF over GST control); in the assay with HSF1 it was 1.49 fold enrichment (6-mer frequency, TF over GST control); with SPIC, 1.6 fold enrichment (6-mer frequency, TF over GST control); with ELF4, 1.31 fold enrichment (6-mer frequency, TF over GST control); with ELK4 it was 1.22 fold enrichment (6-mer frequency, TF over GST control). Also, the binding signal in the assay with ETV2 was 1.37 fold enrichment (6-mer frequency, TF over GST control); in the assay with ELF3, 1.5 fold enrichment (6-mer frequency, TF over GST control); with CRX it was 2 fold enrichment (6-mer frequency, TF over GST control); with ETV1 it was 1.32 fold enrichment (6-mer frequency, TF over GST control).

As for CTTTCA, the binding signal is 1.31 fold enrichment (6-mer frequency, TF over GST control) with FEV; 1.26 fold enrichment (6-mer frequency, TF over GST control) in the assay with ETV5; 1.28 fold enrichment (6-mer frequency, TF over GST control) in the assay with HSF1; 1.37 fold enrichment (6-mer frequency, TF over GST control) with SPIC; 1.44 fold enrichment (6-mer frequency, TF over GST control) with ELF4; 1.54 fold enrichment (6-mer frequency, TF over GST control) with ELK4. Further, the binding signal was 1.42 fold enrichment (6-mer frequency, TF over GST control) in the assay with ETV2; 1.18 fold enrichment (6-mer frequency, TF over GST control) with ELF3; 1.25 fold enrichment (6-mer frequency, TF over GST control) in the assay with CRX; 1.45 fold enrichment (6-mer frequency, TF over GST control) in the assay with ETV1.

CCGAAA: the binding signal was 1.17 fold enrichment (6-mer frequency, TF over GST control) with FEV; 1.25 fold enrichment (6-mer frequency, TF over GST control) with ETV5; 1.73 fold enrichment (6-mer frequency, TF over GST control) with HSF1; 1.31 fold enrichment (6-mer frequency, TF over GST control) with SPIC; 1.2 fold enrichment (6-mer frequency, TF over GST control) with ELF4; 1.14 fold enrichment (6-mer frequency, TF over GST control) with ELK4. The binding signal with ETV2 is 1.27 fold enrichment (6-mer frequency, TF over GST control); with ELF3, 1.17 fold enrichment (6-mer frequency, TF over GST control); in the assay with CRX, 1.28 fold enrichment (6-mer frequency, TF over GST control); with ETV1, 1.23 fold enrichment (6-mer frequency, TF over GST control).

The values above are taken from paper PMC7862700, “An all-to-all approach to the identification of sequence-specific readers for epigenetic DNA modifications on cytosine”.
